Bioassay records: PubChem BioAssay, National Center for Advancing Translational Sciences (NCATS)
An excerpt weighted towards active compounds, which were near 9.2% of everything screened.
ELG1 genotox: induces genotoxicity in HEK293T cells with luciferase-tagged ELG1 | HEK293T ELG1-luciferase reporter, luminescence, 16 h | Potency, µM (series often up to 46 µM), without a hit: at the top dose activity change, positive = activation, actives largely listed as activators | hit rate 1.3% among 330,000; also: % of control where 0% means no effect; nearly all actives have a fitted effect of over 60% in size
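Genotoxic stress is detected as increased luminescence from luciferase-tagged ELG1 in HEK293T cells, measured with ONE-Glo after a 16 hr treatment at 37 °C.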
NPC1 promoter act: NPC1 promoter activation | Huh7 NPC1 promoter luciferase reporter, 24 h | Potency, µM (titrated, usually from 9.22 µM), for the others: top-dose activation, usual class: activators | hit rate 2.4% among 320,000 | AID 485313; also: % of control where 0% means no effect; nearly all actives have a fitted effect of over 60% in size
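Cells: Huh7 expressing luciferase under the NPC1 promoter, 1500/well. Seeded 2 h, compound added, incubated 24 h at 37 °C. Luciferase reagent, 10 min ambient, then luminescence.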
Rab9 prom act: activates the Rab9 promoter | hit rate 2.8% among 320,000 | Huh7 Rab9 promoter-luciferase reporter, luminescence, 24 h | AID 485297 | Potency, µM (highest dose often 9.22 µM), for inactives: at the highest dose activation, negative = inhibition, hits mostly activators; also: % of control where 0% means no effect; nearly all actives have a fitted effect of over 60% in size
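Stable Rab9-luc Huh7, 1500 cells/well, 2 h settle; cmpd in DMSO, 24 h, 37 °C/5% CO2; luciferase reagent 10 min RT; luminescence.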
FLuc modulator: inhibits or activates purified firefly luciferase, miR-21 counter-screen; P08659; purified FLuc, Km substrates, luminescence inhibition; Potency, µM (titrated, usually from 57.5 µM), inactives show at the top dose activity change, negative = inhibition, most hits filed as inhibitors; hit rate 6.9% among 360,000;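 also: plate controls were vehicle for no effect and reference inhibitor for full effect; nearly all actives have a fitted effect of over 55% in size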
Target sequence (P08659 whole entry, looked up): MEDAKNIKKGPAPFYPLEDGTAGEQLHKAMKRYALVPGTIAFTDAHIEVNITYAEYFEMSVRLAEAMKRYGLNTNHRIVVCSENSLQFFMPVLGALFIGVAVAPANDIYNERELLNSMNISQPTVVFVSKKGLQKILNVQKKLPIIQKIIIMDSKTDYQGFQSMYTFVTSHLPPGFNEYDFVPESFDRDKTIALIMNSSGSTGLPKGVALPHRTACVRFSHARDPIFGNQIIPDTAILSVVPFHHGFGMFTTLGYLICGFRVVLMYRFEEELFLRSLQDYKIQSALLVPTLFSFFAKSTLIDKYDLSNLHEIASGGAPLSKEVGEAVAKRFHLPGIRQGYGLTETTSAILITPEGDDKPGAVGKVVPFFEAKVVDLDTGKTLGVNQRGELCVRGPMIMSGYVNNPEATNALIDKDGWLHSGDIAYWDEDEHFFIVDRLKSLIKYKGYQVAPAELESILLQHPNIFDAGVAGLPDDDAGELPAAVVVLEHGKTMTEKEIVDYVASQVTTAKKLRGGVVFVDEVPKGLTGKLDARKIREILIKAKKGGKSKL
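Purified P. pyralis luciferase (10nM final) with 10uM D-luciferin and 10uM ATP (Km levels) in 50mM Tris acetate pH 7.5, 10mM Mg acetate, 0.01% Tween-20, 0.05% BSA; qHTS 6-point titration, ~60 µM downward; luminescence read.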
SMN2 splice up: increases expression of the SMN2 splice variant; HEK293 SMN2-luciferase splicing reporter, luminescence, 30-36 h; Potency, µM (series often up to 46.1 µM), for inactives: top-dose activity change, positive = activation, actives largely listed as activators; hit rate 2.8% among 210,000; AID 1458; also: % of control where 0% means no effect; nearly all actives have a fitted effect of over 55% in size
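HEK293 cells carry an SMN2 […]–luciferase reporter in which exon 7 inclusion puts luciferase in frame. Cells were plated 10-12 h before compound addition, then incubated 30-36 h at 37C. ONE-Glo luminescence was read; sodium butyrate at 4.5 mM final served as control.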
ELG1 repair inh: ELG1-dependent DNA repair inhibition; HEK293T ELG1-luciferase reporter, luminescence, 16 h; DNA damage induced by 5-fluorouridine; Potency, µM (top dose mostly 46.1 µM), for inactives: at the highest dose activity change, negative = inhibition, usual class: inhibitors; hit rate 2.3% among 330,000; AID 504467; also: % is scaled to controls: 0 for no effect and ±100 for the full control effect; nearly all actives have a fitted effect of over 55% in size
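In this reporter screen, reduction of luminescence relative to DMSO vehicle indicated activity. Compounds and 5-fluorouridine were added together to 2,000 cells per well, incubated for 16 hr at 37 °C, then developed with ONE-Glo.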
The depositor's hits bear a star; u = inconclusive; x = no result shown; [ ] = another dose, or the depositor's remark. Calls follow the shape of the dose curve; as a rule, active = well fitted curve in the direction sought with a large enough effect; inconclusive = small, poorly fitted or top-dose-only effect, or another doubt; inactive = no such curve, though single readings can be large; an effect the other way counts as inactive or inconclusive. Potency is read from the fitted curve at half-maximal effect.

SMILES	ELG1 genotox	NPC1 promoter act	Rab9 prom act	FLuc modulator	SMN2 splice up	ELG1 repair inh
COC(=O)/C=C/COc1ccccc1[N+](=O)[O-]	15.4%	23.6%	u	21.3µM*	9.2%	u
CCCCOc1ccc(C(=O)N2CCCC2)cc1	18.4µM*	20.7%	25.3%	u	11.2µM*	u
C(=N/Nc1ccccn1)/c1cccnc1	x	x	x	x	1.2%[9.22 µM]	x
CCOC(N)=O	x	x	x	x	-8.6%	x
Cc1ccc2nc(Cl)c(C3CC(c4cccs4)=NN3C(=O)CCCC(=O)O)cc2c1 (stereo not given)	6.7%	0.4%	-2.4%	-2.3%	-4.1%	11.2%
CS(=O)(=O)c1ccc(Cl)c(NC(=O)c2cc(=O)[nH]c3ccc(S(=O)(=O)N4CCOCC4)cc23)c1	1.1%	-0.2%	-0.7%	-1.2%	x	17.6%
Cn1c(=O)c2c(nc(NCc3ccc4c(c3)OCO4)n2C)n(C)c1=O	-1.9%	-0.9%	-1.3%	0.6%	31.6µM*	3.8%
COc1ccccc1CNC(=O)c1cc(C(C)=O)c[nH]1	1.3%	0.6%	0.1%[1.84 µM]	1.7%	x	u
CN(N=Nc1ccc([N+](=O)[O-])cc1)c1ccccc1	u	3.98µM*	u	5.36µM*	20µM*	u
O=C(c1cc(Cl)cc(Cl)c1)N1CCN(c2cc(C(F)(F)F)nc3ccccc23)CC1	-8.3%	-2.6%	-6.2%	-0.5%	x	20.6µM*
CC1(C)CC2CC(C)(CN2/C=N/c2sc3c(c2C#N)CC(C)(C)NC3(C)C)C1 (stereo not given)	-1.3%	4.5%	-13.3%	-0.5%	x	23.1µM*
COC(=O)c1cc(C(=O)Nc2nc3ccccc3[nH]2)cc([N+](=O)[O-])c1	0.0%	16.6%	3.8%	4.78µM*	x	-27.4%
Cc1ccnc(NC(=O)CNC(=O)c2ccco2)c1	9.2%	1.7%	2.0%	-3.7%	x	u
CCCn1c(C)cc(C(=O)COC(=O)c2nccnc2N)c1C	u	1.12µM*	0.447µM*	3.38µM*	10µM*	u
Cc1ccc(NC(=O)CCC(=O)N/N=C/c2ccc(O)cc2)cc1	1.7%	-1.1%	2.2%	-14.7%	x	u
O=C(/C=C/c1ccccc1Cl)N1CCOCC1	13.1%	22.5%	3.7%	u	x	u
COc1ccc(-c2cc(C(=O)N3CCCCC3C)no2)cc1OC (stereo not given)	x	x	x	-15.4%	7.7%	x
O=C(Nc1ccccn1)c1ccc(Br)s1	u	1.78µM*	3.98µM*	10.7µM*	x	u
O=C(O)c1cc(O)ccc1NC(=O)C(c1ccccc1)c1ccccc1	-6.4%	7.0%	-2.4%	1.6%	x	-10.7%
CCCc1ccc(-c2csc(NC(=O)C3=COCCO3)n2)cc1	11.5%	1.12µM*	1.26µM*	x	x	u
COc1ccc(/C=C/C(=O)c2ccc3c(c2)OCCO3)cc1[N+](=O)[O-]	0.2%	1.6%	-5.3%	6.75µM*	0.9%	u
O=C(Nc1ccc2c(c1)C(=O)OC2)c1ccc(F)cc1F	8.6%	14.4%	17.8%	-17.1%	x	u
Cc1cc(NC(=O)c2cc3ccccc3o2)cc(C)c1OCC(=O)N1CCOCC1	-16.3%	8.4%	-4.3%	12µM*	-4.5%	u
Fc1ccc2c(c1)C1C=CCC1C(c1cc3c(cc1Br)OCO3)N2 (stereo not given)	-4.2%	-5.1%	-4.5%	-2.4%	-21.1%	7.0%
O=c1/c(=C\c2cc([N+](=O)[O-])cc([N+](=O)[O-])c2O)sc2nc3ccccc3n12	5.7%	-3.0%	11.4%	9.53µM*	-2.9%	-15.6%
SMILES	ELG1 genotox	NPC1 promoter act	Rab9 prom act	FLuc modulator	SMN2 splice up	ELG1 repair inh
O=C(Cn1nc(C(=O)O)c2ccccc2c1=O)Nc1cc(Cl)cc(Cl)c1	0.5%	1.3%	-3.5%	-1.4%	x	14.2%
CCOC(=O)c1c(C)[nH]c(C(=O)OCC(=O)Nc2cc(Cl)ccc2OC)c1C	1.7%	0.2%	2.6%	-1.5%	5.2%	-4.7%
CCC1CCCCN1C(=S)NC(=O)c1cc(Br)ccc1Cl (stereo not given)	-6.2%	-1.4%	-5.3%	0.0%	x	-13.6%
O=C(NCc1ccccc1)c1cnc2n(c1=O)CCS2	-0.8%	12.5%	10.4%	2.9%	-0.4%	12.7%
Cc1c(C(=O)NCc2ccccc2)oc2ccc(S(=O)(=O)N3CCC4(CC3)OCCO4)cc12	-33.1%	0.0%	-11.1%	-0.1%	-36.5%	4.11µM*
COc1ccc(-c2cc(C(=O)c3c(N)n(C)c(=O)n(C)c3=O)c3ccccc3n2)cc1OC	u	9.1%	24.3%	9.53µM*	x	u
O=C(c1ccc(N2CCCC2=O)cc1)N1CCN(c2ccccc2)CC1	0.2%	-4.8%	-0.4%	-2.0%	-4.9%	5.6%
CCOC(=O)N1CCC(Nc2ncnc3c2cnn3-c2ccc(Cl)cc2)CC1	11.6µM*	u	u	u	7.9%	u
CC(=O)Nc1nc2ccc(Br)cc2s1	u	3.16µM*	2.82µM*	16.9µM*	7.6%	u
O=C(N/N=C/C(Br)=C/c1ccccc1)c1ccc([N+](=O)[O-])cc1	-0.1%[9.26 µM]	-0.6%	0.0%	1.8%	x	0.0%
CCc1nnc(SCc2nc(-c3ccc(OC)c(OC)c3)oc2C)c2cc3sc(C)cc3n12	x	x	x	-12.5%	x	x
CCOC(=O)c1ccccc1NC(=O)c1cn(-c2ccc(C)c(C)c2)c(=O)c2ccccc12	-6.2%	-2.8%	-12.0%	-1.9%	-9.4%	u
CCc1ccc(S(=O)(=O)/N=C2/C=C(Sc3ncn[nH]3)C(=O)c3ccccc32)cc1	-15.2%	-10.9%	-8.1%	u	-78.5%	20.6µM*
COc1ccc(N2CCOCC2)c(NC(=O)c2ccc(Br)o2)c1	-26.0%	-4.4%	2.1%	1.7%	x	16.4µM*
CN(C(=O)c1cc(-c2ccccc2)on1)C1CCCCC1	u	1.26µM*	2.82µM*	8.49µM*	x	u
CCS(=O)(=O)N1N=C(c2cccs2)CC1c1cc2cc(C)ccc2nc1Cl (stereo not given)	14.5%	-2.4%	-4.0%	16.9µM*	x	10.8%
O=[N+]([O-])c1cc(-c2nc3nc4ccccc4nc3n2CCc2ccccc2)cc([N+](=O)[O-])c1	10.7%	4.2%	-4.5%	-3.6%	-10.3%	7.6%
O=C(c1ccccc1)c1ccc2nc(N3CCN(C(=O)c4ccco4)CC3)c3nncn3c2c1	-12.7%	-1.9%	1.6%	-11.8%	-11.1%	20.6µM*
Cc1ccc2nc(-c3ccc(NC(=O)COC(=O)c4ccc(=O)[nH]c4)cc3)sc2c1	2.31µM*	0.355µM*	0.562µM*	3.38µM*	1.58µM*	u
COc1ccc(Nc2nc(-c3cccc(OC)c3O)nc3ccccc23)cc1	-4.7%	u	12.8%	3.79µM*	x	u
